B2AR arrestin: qHTS assay of beta-arrestin-biased ligands of beta2-adrenergic receptor. Beta-2 adrenergic receptor (Homo sapiens), P07550. beta-arrestin recruitment to beta2AR, cell-based reporter. Potency, µM (series often up to 46.1 µM), for the others: top-dose activation, most hits filed as activators. hit rate 0.02% among 330,000. AID 492947, 2010;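 also: potency is read from the fitted curve at half-maximal effect; 0% = DMSO controls and full agonism = EC100 isoproterenol or metaproterenol; nearly all actives have a fitted effect of over 65% in size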
Target sequence (P07550 whole entry, looked up): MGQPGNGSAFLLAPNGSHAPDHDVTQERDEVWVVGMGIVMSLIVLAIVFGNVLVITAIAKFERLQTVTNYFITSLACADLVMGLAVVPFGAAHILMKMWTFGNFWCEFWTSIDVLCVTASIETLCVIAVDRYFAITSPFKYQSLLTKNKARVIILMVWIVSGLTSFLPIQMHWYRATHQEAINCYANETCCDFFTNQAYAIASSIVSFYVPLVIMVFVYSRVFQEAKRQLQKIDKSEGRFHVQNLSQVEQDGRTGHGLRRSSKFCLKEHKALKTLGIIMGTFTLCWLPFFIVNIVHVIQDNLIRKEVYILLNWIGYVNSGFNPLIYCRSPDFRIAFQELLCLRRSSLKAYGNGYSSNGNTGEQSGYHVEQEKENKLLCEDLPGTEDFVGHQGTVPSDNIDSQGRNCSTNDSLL
RORg inh: qHTS for inhibitors of ROR gamma transcriptional activity. hit rate 5.4% among 310,000. Potency, µM (highest dose often 53.6 µM), inactives show at the top dose activity change, negative = inhibition, hits mostly inhibitors. Drosophila S2 Gal4-RORgamma UAS-luciferase reporter, 20 h. AID 2551, 2010. Nuclear receptor ROR-gamma (Mus musculus), P51450; also: potency is read from the fitted curve at half-maximal effect; nearly all actives have a fitted effect of over 60% in size
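Schneider cells (Drosophila), stable Gal4 DBD–ROR gamma + UAS-luc; 1 hr cmpd preincubation; Cu2+ induction 700 uM final; 20 hr ambient; luminescence.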
Gal4-VP16 FLuc: VP16 counterscreen qHTS for inhibitors of ROR gamma transcriptional activity. Drosophila S2 Gal4-VP16 UAS-luciferase, luminescence, 20 h. Potency, µM (highest dose often 53.6 µM), for inactives: at the highest dose activity, negative = inhibition, hits mostly inhibitors. hit rate 3.5% among 310,000. AID 2546, 2010;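 also: Gal4-VP16 expression switched on by copper sulfate through the metallothionein promoter; potency is read from the fitted curve at half-maximal effect; nearly all actives have a fitted effect of over 50% in size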
TSHR antagonist: Antagonists of the Thyroid Stimulating Hormone Receptor: HTS campaign. Thyrotropin receptor (Homo sapiens), P16473. TSHR-expressing cells, TSH-stimulated cAMP HTRF, 2 h; active compounds read low. activity change, negative = inhibition, % at 11.5 µM. hit rate 0.2% among 330,000. AID 504810, 2011;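 active = activity change below a set negative limit, meaning inhibition stronger than a set level, cut at about -70% in these data; inconclusive = activity change between two set negative limits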
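TSHR-expressing cells were treated with compounds, then stimulated with TSH at EC80 (4nM final) for 2 hours at 37 deg C. Cellular cAMP was measured by HTRF competition between lysate cAMP and cAMP-d2 for a cryptate-labelled anti-cAMP antibody.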
ELG1 repair inh: qHTS screen for small molecules that inhibit ELG1-dependent DNA repair in human embryonic kidney (HEK293T) cells expressing luciferase-tagged ELG1; HEK293T ELG1-luciferase reporter, luminescence, 16 h; DNA damage induced by 5-fluorouridine; Potency, µM (top dose mostly 46.1 µM), without a hit: at the highest dose activity change, negative = inhibition, hits mostly inhibitors; hit rate 2.3% among 330,000; AID 504467, 2011; also: potency is read from the fitted curve at half-maximal effect; nearly all actives have a fitted effect of over 55% in size
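Overnight (16 hr) co-exposure of 2,000 cells/well to 5-fluorouridine and compound at 37 °C preceded detection. Luciferase was quantified via ONE-Glo luminescence; loss of signal denotes inhibition.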
Starred values were filed as active, the others as inactive; ? = inconclusive; . = no result shown; [ ] = another dose, or the depositor's remark. Hits are enriched below; roughly 7.5% of the tested compounds scored in any of these assays. Unless noted, calls follow the shape of the dose curve; as a rule, active = well fitted curve in the direction sought with a large enough effect; inconclusive = small, poorly fitted or top-dose-only effect, or another doubt; inactive = no such curve, though single readings can be large; an effect the other way counts as inactive or inconclusive. Unless noted, % is scaled to controls: 0 for no effect and ±100 for the full control effect.

SMILES | B2AR arrestin | RORg inh | Gal4-VP16 FLuc | TSHR antagonist | ELG1 repair inh
O=C(NNC(=S)NC1CCCCC1)c1ccccc1Br | -0.5% | 1.12µM* | ? | 4.1 | 18.3%
O=C(CSc1nnc(-c2ccncc2)n1Cc1ccco1)N1c2ccccc2Sc2ccc(Cl)cc21 | -0.5% | ? | -16.4% | -1.5 | 23.1µM*
N#CCCn1cc(C(=O)Nc2ccc([N+](=O)[O-])cc2)c(-c2cc3ccccc3o2)n1 | -0.4% | ? | -12.6% | -15.3 | -2.6%
NS(=O)(=O)c1ccc(CCNC(=S)NC2CCCC2)cc1 | -0.3% | 15.5% | -9.9% | -8.4 | 12.0%
CN(C)c1cc(N/N=C/c2ccccc2C(F)(F)F)nc(N(C)C)n1 | 0.0% | -0.4% | 1.6% | -9.9 | 16.4µM*
CSCC[C@@H]1NC(=O)C/C=C\[C@@H](C)COC(=O)[C@@H](CCSC)NC(=O)C/C=C\[C@@H](C)COC1=O | . | -8.2%[10 µM] | 7.1%[10 µM] | . | .
O=C(NC1=NCCS1)c1ccc(OCC2CCCO2)cc1 (centres undefined) | -0.9% | ? | ? | 3.7 | ?
O=C(N/N=C/c1cn(-c2ccccc2)nc1-c1cccnc1)c1ccccc1 | 0.4% | 5.62µM* | -1.7% | -11.2 | ?
CCCNC(=O)OC[C@@H]1O[C@H](CCO/N=C(\C)CCN2CCCCc3nc(C)c(C)cc32)C=C[C@@H]1Oc1ccc(OC)cc1 | . | 4.9%[10 µM] | 3.4%[10 µM] | . | .
NC(=O)C1=CN(C2OC(COP(=O)(O)OP(=O)(O)OC[C@H]3O[C@@H](n4cnc5c(N)ncnc54)[C@H](OP(=O)(O)O)[C@@H]3O)C(O)C2O)C=CC1 (some centres undefined) | . | . | . | -14.0 | .
O=C1C=CC(=O)N1c1ccc(OC(F)F)cc1 | -0.3% | 6.31µM* | 4.47µM* | 0.2 | 20.6µM*
CCC1=C2CC[C@H]3C(=O)N(CC)C(=O)[C@H]3[C@H]2[C@@]2(Cc3ccccc3)C(=NCC3CC3)OC(=O)N2C1=O | . | 4.9% | 8.5% | . | .
CC(C)(C)C(=O)NC(=S)NNC(=O)c1ccc(Cl)cc1Cl | 0.2% | 2µM* | ? | 7.6 | ?
CC(C)OC(=O)c1cccc(C(=O)Nc2cccc(NC(=O)c3cccc(C(=O)OC(C)C)n3)n2)n1 | 0.0% | 4.5% | 1.8% | -1.5 | 8.2µM*
S=C(NCCc1ccccc1)N/N=C/c1c(Cl)cccc1Cl | -0.2% | 10µM* | 8.91µM* | -2.9 | 8.4%
COCCN1CCN(c2cc(-c3ccccc3)nc3cc(-c4cccc(F)c4)nn23)CC1 | -2.3% | ? | -20.9% | -12.7 | 14.6µM*
CCOC(=O)N/N=C/c1cc(C)n(-c2ccccc2)c1C | 0.0% | -2.4% | 21.7% | 1.5 | ?
CC(C)(C)c1ccc(S(=O)(=O)N2CCC(NC(=O)c3ccco3)CC2)cc1 | -0.4% | -9.8% | 6.5% | . | 9.6%
Cc1cc(C)c(NC(=S)NC(=O)c2ccc(-c3ccccc3)cc2)c(C)c1 | -0.6% | 4.47µM* | 5.62µM* | -20.1 | 12.0%
CNC(=O)c1[nH]cnc1C(=O)Nc1ccccn1 | 0.2% | -27.7% | -15.3% | 14.2 | ?
O=[N+]([O-])c1ccc(/C=N/Nc2nc(NCc3ccccc3)nc(N3CCOCC3)n2)cc1 | 0.2% | -21.4% | 6.8% | -5.5 | 7.3µM*
Cc1ccc(/C=C2/NC(=O)N(c3ccccc3)C2=O)o1 | 4.9% | -43.5% | ? | 24.1 | ?
CCN(CC(=O)Nc1ccc(OC)cc1)C(=O)c1ccc(N2C(=O)CCC2=O)cc1 | -1.9% | . | . | 1.1 | 0.0%
O=c1c2sccc2[nH]c(=S)n1-c1ccccc1 | 0.4% | ? | 3.55µM* | 4.6 | 0.0%
Cc1ccc(-c2cn(-c3ccccc3)c(SCC(=O)NC3CCS(=O)(=O)C3)n2)cc1C (centres undefined) | -0.8% | 12.6µM* | ? | -13.8 | ?
SMILES | B2AR arrestin | RORg inh | Gal4-VP16 FLuc | TSHR antagonist | ELG1 repair inh
O=C(c1cccc(F)c1)N1CCC2(CCCN(c3ccccn3)C2)CC1 | . | -1.8% | 5.8% | . | .
Cc1ccc(-n2c(C)nc3c(cnn3-c3ccc(F)cc3)c2=O)cc1 | 0.1% | -23.3% | 8.91µM* | 2.1 | ?
Cc1ccc(NC(=O)c2ccc(OCC3CCCO3)cc2)cc1 (centres undefined) | 0.0% | -7.0% | -18.1% | 4.2 | ?
CC(C=O)Cc1ccc(C(C)(C)C)cc1 (centres undefined) | . | 25.2% | -1.2% | . | .
O=C(Cc1ccccc1)NCC(=O)N/N=C/c1ccc([N+](=O)[O-])s1 | -0.1% | -34.2% | -21.7% | -6.4 | ?
Cc1ccc(-c2csc3n[nH]c(=S)n23)cc1 | 0.0% | 2.51µM* | 8.91µM* | -8.9 | -0.5%
CCC(=O)Nc1nc(CC(=O)Nc2ccccc2OC)cs1 | 0.0% | 18.2% | 1.8% | 12.3 | -0.9%
Cn1c(SCC(=O)N/N=C/C=C\c2ccco2)nc2ccccc21 | 0.2% | 0.398µM* | ? | -12.5 | 0.5%
Cc1ccncc1C(=O)O | . | 10.4% | -3.1% | . | .
O=C(N/N=C/c1ccccn1)c1ccc(Cl)c(Cl)c1 | 0.4% | ? | 0.631µM* | 8.0 | ?
CCN1C(=O)N[C@@H](c2ccccc2)C1=O | . | 6.5%[2.98 µM] | 0.7%[17 µM] | . | .
Fc1ccc(Nc2ccnc(C(F)(F)F)c2)cc1 | 0.0% | 5.6% | -5.7% | 2.0 | ?
Cc1cccc(C2c3[nH]c4ccccc4c3CCN2C(=O)c2cc(CC(C)C)[nH]c(=O)n2)n1 (centres undefined) | 3.0% | 12.6µM* | ? | 1.5 | -1.3%
CCCCCCCCCCCCOCC1CO1 (centres undefined) | . | -3.1% | -1.0% | . | .
CCC(C(=O)O)C1OC(C(C)C(O)C(C)C(=O)C(CC)C2OC3(C=CC(O)C4(CCC(C)(C5CCC(O)(CC)C(C)O5)O4)O3)C(C)CC2C)C(C)CC1C (centres undefined) | . | 0.891µM* | 0.447µM* | . | .
COc1ccc2cc(CN(C(=O)Nc3ccccc3OC)C3CCCC3)c(=O)[nH]c2c1 | -0.2% | 15.2% | -13.0% | -5.4 | ?
COc1cccc2sc(N)nc12 | -0.1% | 0.1% | -12.2% | -11.4 | 18.1%
S=C1NC=NC2N=CNC12 (centres undefined) | . | 3.9% | 8.1% | . | .
COc1ccc(CNC(=O)C(C)OC(=O)CN2C(=O)COc3ccccc32)cc1 (centres undefined) | 0.4% | 2.0% | 5.3% | -7.6 | -0.7%
COc1ccc(C)cc1NC(=S)NC(C)c1ccc(OC)c(OC)c1 (centres undefined) | 2.3% | 2.82µM* | 10µM* | -0.9 | ?
C=CCn1c(=S)[nH]c2nc3c(cc2c1=O)CCCC3 | 0.0% | 7.08µM* | 7.08µM* | 11.5 | 22.9%
COc1ccc(O)c(/C=N/NC(=O)CSc2nnc(C)n2-c2ccccc2)c1 | 0.1% | 7.94µM* | -29.4% | -1.7 | ?
CCOc1ccccc1C(=S)NC1CCCCC1 | -0.4% | 10µM* | ? | -8.3 | -8.0%
Cc1ccc(NC(=O)c2nc[nH]c2C(=O)Nc2ccc(C)cc2)cc1 | 5.0% | 1.41µM* | 2.82µM* | -2.3 | 19.5%
Cc1ccc2occ(/C=N/NC(N)=S)c(=O)c2c1 | -0.1% | -32.5% | 3.6% | 7.8 | ?
COc1ccc(Sc2nc(-c3ccccn3)ncc2OC)cc1 | -0.3% | 2.24µM* | 8.91µM* | 11.7 | 14.6µM*
